HT1080 IDH1KD tx: kills HT-1080 cells with IDH1 knockdown | actives 2% (n = 360,000) | HT-1080 IDH1 knockdown viability, ATP luminescence, 48 h | Potency, µM (doses to about 46.1 µM), for inactives: at the top dose activity, negative = toxicity, hits mostly cytotoxic;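 note: 0% = DMSO wells and -100% = cell-free medium wells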
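Luminescent ATP read-out (CellTiter-Glo, 10 min at room temperature) after 48 h compound exposure at 37 °C gave viability of IDH1-knockdown HT-1080 cells. Activity was normalised to DMSO and cell-free wells, then fitted as concentration-response curves.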
KB-V1 cytotox: kills drug-selected multidrug resistant KB-V1 cells; Potency, µM (titrated, usually from 46.1 µM), actives largely listed as cytotoxic; actives 3.4% (n = 400,000); KB-V1 MDR cells viability, CellTiter-Glo, 72 h; note: nearly all actives have a fitted effect of over 60% in size
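KB-V1, DMEM (no phenol red) + 10% FBS; cpd pin-transferred, titration series; 72 h, 37 degrees C; CellTiter-Glo, luminescence. Data normalized, curve-fit.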
TDP1 cell noCPT: qHTS for Inhibitors of human tyrosyl-DNA phosphodiesterase 1 (TDP1): qHTS in cells in absence of CPT; DT40 Tdp1-/- hTDP1 cells, no CPT, ATP luminescence, 48 h; Potency, µM (highest dose often 46.2 µM), for the others: at the top dose activity change, negative = growth inhibition, usual class: inhibitors; actives 15% (n = 420,000); AID 686978, 2013; note: nearly all actives have a fitted effect of over 55% in size
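Chicken DT40 Tdp1-/- cells complemented with human TDP1, screened without camptothecin (DMSO vehicle only), 400 cells/well. Compounds pin-transferred, cells incubated at 37 °C for at least 48 hr. Growth read as ATP-dependent luminescence (CellTiter-Glo, 30 min at RT).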
HT1080-NT tox: kills 2HG-producing HT-1080-NT fibrosarcoma cells | HT-1080-NT fibrosarcoma viability, CellTiter-Glo ATP luminescence, 48 h | Potency, µM (titrated, usually from 46.1 µM), for the others: top-dose activity, negative = less viability, actives largely listed as cytotoxic | actives 1.6% (n = 360,000) | AID 686970;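 note: NT is the 2HG producing partner of a matched IDH1 knockdown line; 0% = DMSO-treated cells and -100% = media-only wells without cells; nearly all actives have a fitted effect of over 55% in size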
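Luminescent CellTiter-Glo readout after 48 hours of compound exposure at 37 degrees C defined viability of HT-1080-NT cells. Activity was normalized to DMSO wells and cell-free media wells; concentration-response curves were fitted and assigned curve classes.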
KB-3-1 cytotox: kills parental KB-3-1 adenocarcinoma cells. KB-3-1 viability, CellTiter-Glo ATP luminescence, 72 h. actives 1.4% (n = 400,000). AID 1347075. Potency, µM (doses to about 46.1 µM), most hits filed as cytotoxic; note: nearly all actives have a fitted effect of over 60% in size
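Parental KB-3-1 viability, qHTS format: 72 h compound exposure, 37 °C; CellTiter-Glo; media-only wells and DMSO plates as controls; concentration-effect fits on corrected data.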
TDP1 cell CPT: growth inhibition of DT40 Tdp1-/-;hTDP1 cells with camptothecin (screen for TDP1 inhibitors); Potency, µM (series often up to 46.2 µM), without a hit: at the top dose activity change, negative = growth inhibition, actives largely listed as inhibitors; chicken DT40 Tdp1-/-;hTDP1 cells + 20 nM CPT, ATP luminescence, 48 h; AID 686979; actives 12% (n = 420,000); note: nearly all actives have a fitted effect of over 55% in size
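Chicken DT40 Tdp1-/- cells complemented with human TDP1, 400 cells/well, exposed to compounds plus 20 nM camptothecin for at least 48 h at 37 C; viability read as ATP content by CellTiter-Glo luminescence.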
Numbers without * were called inactive; i = inactive; ? = inconclusive; . = not tested or not shown; [ ] = dose if it differs, or a comment. An excerpt weighted towards active compounds, which were near 19% of everything screened. Calls come from the whole dose curve; as a rule, active = well fitted curve in the direction sought with a large enough effect; inconclusive = small, poorly fitted or top-dose-only effect, or another doubt; inactive = no such curve, though single readings can be large; an effect the other way counts as inactive or inconclusive. Unless noted, % is set by controls: 0 for no effect and ±100 for the full control effect; potency is the fitted concentration of half-maximal effect.

SMILES	HT1080 IDH1KD tx	KB-V1 cytotox	TDP1 cell noCPT	HT1080-NT tox	KB-3-1 cytotox	TDP1 cell CPT
N#C/C(=C\c1ccccc1Cl)C(=O)Nc1ccccn1	7.1%	?	-19.8%	15.2%	i	13.7%
Nc1ccc(N=Nc2ccccc2)c2cccnc12	-9.4%	i	-2.0%	-8.1%	i	-1.7%
CCN1CCN(c2cc(C(C)(C)C)nc3c(-c4ccccc4)c(C)nn23)CC1	12.6µM*	i	18.4µM*	?	i	?
O=C(Nc1nc(-c2ccc(Br)cc2)ns1)c1ccc(F)cc1	.	.	18.4µM*	.	.	?
CC1CN(C(=O)N2CCC(C(=O)NC3CCCCCC3)CC2)c2cc(Cl)ccc2O1 (stereo not drawn)	.	i	18.4µM*	.	i	14.6µM*
Cc1cc(C(=O)NCC2CCC3(CCN(Cc4ccc5ccccc5c4)CC3)O2)n(C)n1 (stereo not drawn)	.	.	16.4µM*	.	.	20.6µM*
O=C(Nc1ccc2ccccc2c1)Nc1nnc(-c2ccc(F)cc2)s1	.	i	.	.	?	.
CCOC(=O)c1sc(NC(=O)c2nc3ncccn3n2)c(C(=O)OC(C)C)c1C	.	i	-5.0%	.	i	-1.4%
Nc1cccc(C(=O)OCC(=O)Nc2cccc3c2C(=O)c2ccccc2C3=O)c1	?	i	11.6µM*	-24.9%	i	?
CCOc1ccccc1N1CC(c2nc3ccccc3n2CCOc2ccc(C(C)(C)C)cc2)CC1=O (stereo not drawn)	.	i	?	.	?	?
CC1=CC(C)(C)N(S(=O)(=O)c2ccc(C)cc2)c2cc(C)ccc21	1.26µM*	6.51µM*	5.17µM*	1µM*	3.66µM*	5.8µM*
COc1ccc2[nH]c(C(=O)N/N=C/c3ccccc3OC)cc2c1	?	i	9.2µM*	?	?	7.31µM*
Cc1ccc(-c2cc(=O)c3cc(C)ccc3[nH]2)cc1	20.6µM*	?	3.66µM*	?	9.2µM*	5.17µM*
COC(=O)c1c(-c2ccc(Br)cc2)csc1NC(=O)Cc1ccc(OC)c(OC)c1	-17.2%	7.31µM*	10.3µM*	-10.2%	?	?
O=C(COc1ccccc1)NCC(=O)N/N=C/c1ccc(O)cc1O	?	i	16.4µM*	?	?	?
CCn1c(SC2CCOC2=O)nnc1-c1ccc(Cl)cc1 (stereo not drawn)	9.6%	i	1.1%	6.5%	i	-6.9%
O=C(OCc1c(-c2ccccc2)ncc2ccccc12)c1ccc(Br)cc1	3.5%	i	13µM*	0.0%	?	-25.3%
Cc1cc(N2CCN(C)CC2)nc2ccc(NC(=O)CCC(=O)NCc3ccco3)cc12	-10.2%	i	-15.5%	-10.6%	i	-22.9%
CC1CN(S(=O)(=O)c2cccc(C(=O)N(C)C3CCCCC3)c2)CC(C)O1 (stereo not drawn)	-4.6%	?	10.3µM*	0.2%	i	18.4µM*
O=C(COC(=O)COc1ccc(Cl)cc1)Nc1ncc(Br)s1	-1.2%	i	-25.3%	-1.9%	i	-27.7%
CCn1nc(-c2ccccc2)c(-c2ccccc2)c(C(=O)Nc2ccccc2C#N)c1=O	.	.	11.6µM*	.	.	18.4µM*
COCn1c(-c2ccc(OC)cc2)nc2ccccc21	-21.9%	i	-27.3%	-17.2%	i	-11.0%
COc1ccc(-n2nnnc2SCC(=O)c2cccc(OC)c2)cc1	-2.8%[9.24 µM]	i	?	22.4µM*	i	?
CCCCn1c(N)c(N(CCOC)C(=O)CN(C)CC(=O)Nc2ccc(Cl)c(Cl)c2)c(=O)[nH]c1=O	-16.2%	i	?	-8.9%	i	18.4µM*
CCCCCCC(=O)N(O)C1CC(=O)N(c2ccc(Br)cc2)C1=O (stereo not drawn)	15.8µM*	i	18.4µM*	?	i	20.6µM*
SMILES	HT1080 IDH1KD tx	KB-V1 cytotox	TDP1 cell noCPT	HT1080-NT tox	KB-3-1 cytotox	TDP1 cell CPT
Cc1cccc(N2CCN(C(=O)c3cccc(N4C(=O)C5C6C=CC(C6)C5C4=O)c3)CC2C)c1 (stereo not drawn)	?	?	20.6µM*	?	?	13µM*
Cc1ccc(C(=O)N2CCC3(CC2)Oc2ccc(Cl)cc2C(=O)C32CC(c3ccc(Cl)cc3)=NO2)s1 (stereo not drawn)	2.8%	i	1.1%	4.4%	i	-2.6%
O=C(COC(=O)c1ccc(Cl)nc1)NCCc1ccccc1	-1.5%	i	26.0%	0.9%	i	-11.9%
O=C(N/N=C/c1cccs1)c1cc(-c2ccc3ccccc3c2)n[nH]1	?	?	20.6µM*	?	i	?
COC(=O)[C@]12CCCCC=C1N(Cc1ccc3c(c1)OCO3)C(=O)[C@H](CC(=O)N1CCCCC1)C2	-1.1%	?	?	-12.8%	i	?
C[C@@H]1CN([C@@H](C)CO)C(=O)CCCn2nncc2CO[C@H]1CN(C)S(=O)(=O)c1cccc(C#N)c1	5.7%	i	-5.0%	1.7%	i	9.9%
CCOc1ccc(-n2c(-c3ccccc3)c[nH]c2=S)cc1	-22.9%	i	?	-27.0%	i	?
CCOC(=O)N1CCN(C2CC(=O)N(c3ccc(F)cc3)C2=O)CC1 (stereo not drawn)	22.2%	i	-15.0%	12.8%	i	-0.6%
O=C1CCc2ccccc2N1Cc1ccccc1	4.2%	?	-7.2%	5.3%	i	17.8%
Nc1nc(N)nc(-c2ccc([N+](=O)[O-])o2)n1	-15.2%	i	23.1µM*	-6.0%	i	?
CCc1ccc(C(C#N)=CC=Cc2ccccc2)cc1	?	?	20.6µM*	-27.6%	?	?
O=C(/C=C/c1ccccc1)c1ccccc1	20.6µM*	?	-69.4%	16.4µM*	i	14.6µM*
CC(/C=C\c1ccccc1)=C/C(=O)O	-1.0%	i	-18.6%	-0.6%	i	7.8%
COc1cc(C(CCN2CCCC(C)C2)c2c(OC)cc(OC)c3c(-c4ccccc4)cc(=O)oc23)cc(OC)c1OC (stereo not drawn)	?	i	18.4µM*	18.4µM*	?	?
COc1ccc(Br)cc1C1C(C(=O)Nc2ccc(C)cc2C)=C(C)Nc2ncnn21 (stereo not drawn)	.	i	-25.1%	.	i	-8.4%

Compound activity from PubChem.
